This is an account of results in PubChem BioAssay AID504832 (National Center for Advancing Translational Sciences (NCATS), 2011).

The whole screen tested about 310,000 compounds, of which about 18,000 (5.8%) were called active. Inconclusive results (about 22%) are left out. What follows is part of a selection rich in actives, with near analogues and random picks from the rest. A call without a number means that no potency is given here. Values without a mark were called inactive. The call rests on the fitted dose curve; in most records, active means well fitted inhibition curve with a large enough effect; inconclusive means small, poorly fitted or top-dose-only effect, or another doubt; inactive means no such curve, though single readings can be large or run the other way.
Potency means the concentration at half of the fitted maximal effect.

This assay is described as follows: Primary qHTS for delayed death inhibitors of the malarial parasite plastid, 48 hour incubation. The settings on record: P. falciparum luciferase growth in erythrocytes; series mostly up to 28.7 µM. In outline: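 In quantitative HTS format, infected erythrocytes bearing luciferase-reporter parasites were treated for a single generation at 37 C. Luminescence after adding detection reagent served as the growth measure.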
Background: In qHTS, concentration-response curves come from the screen itself.
Turning to `Cc1ccc(C(=O)N2CCC(n3nccc3NC(=O)Nc3cccc(F)c3)CC2)cn1`, the Potency result is “inactive”.
Still for that read-out and setting: then `Cc1ccc2nc(SCC(=O)N3CC(C)OC(C)C3)nc(=O)n2c1` (stereo not given), with “inactive”; and `Cc1ccc2nc(Nc3ccccc3O)nc(-c3ccccc3)c2c1`, with 13.1 µM (active); and `COc1ccc(/C(C)=N\NC(=O)c2ccc(-c3ccccc3)cc2)c(F)c1`, with “inactive”.
For the compound `C/C(=N\NC(=O)Cc1ccc(Br)cc1)c1cccnc1`, the Potency result is “inactive”.
Still for that read-out and setting: then `COc1ccc2oc(=O)cc(CN3CCOCC3)c2c1`, with “inactive”; and `COc1ccc(N2C(=O)c3ccccc3NC2c2ccc(OC)c(CN3CCOCC3)c2)cc1` (stereo not given), with “inactive”.
The same measure, in the same setting: in the case of `C=C1CCC(N(O)c2cc(C)on2)C(=C)CCC2C1CC2(C)C` (stereo not given) it was 4.65 µM (active).
With `COc1ccc2oc(C(=O)NCc3ccco3)c(C)c2c1`, the Potency entry was “inactive”.
For the compound `COc1ccccc1C(=O)NC(=S)Nc1ccccc1N1CCCCC1`, the Potency entry was “inactive”.
On to `CCN1C(=O)c2cccc3c(S(=O)(=O)Nc4ccccc4O)ccc1c23`, for which the Potency entry was “inactive”.
Still for that read-out and setting: then `COc1cc(C(=O)NNC(=O)c2ccc(S(=O)(=O)N3CCCCC3)cc2)cc(OC)c1OC`, with “inactive”.
On the same count and under the same terms, then `C=CCC(NCc1ccco1)c1ccc(OC)cc1` (stereo not given), with “inactive”.
Same read-out and setting: then `COc1ccc(C2CC(=O)NC(=O)C2)cc1`, with “inactive”; and `CN(C)Cc1ccccc1C1(O)c2ccccc2CSc2ccccc21` (stereo not given), with “inactive”; and `COc1ccc(NC(=O)CN2CCN(S(=O)(=O)c3ccc(F)cc3)CC2)cc1Cl`, with “inactive”.
Consider `Cc1cc(S(=O)(=O)c2cc3ccc(O)c(C)c3oc2=O)ccc1F`, for which the activity change, negative = inhibition is 8.19% [at 0.00184 µM].
`O=C(COc1ccc2c3c(c(=O)oc2c1)CCCC3)NCC(O)c1ccccc1` (stereo not given): the Potency entry is “inactive”.
Still for that read-out and setting: in the case of `Cc1ccc(NC(=S)NC2CCCC2)cc1` it was “inactive”; in that of `CCCN(CC(=O)Nc1ccccc1C)C(=O)c1cc(=O)[nH]c2ccccc12`, “inactive”.
Still for that read-out and setting: then `Cc1cccc(-[n+]2c(-c3cccc(Br)c3)[nH]c3nc4ccccc4nc32)c1`, with 13.1 µM (active); and `O=C(O)c1ccccc1-c1ccccc1C(=O)Nc1ccccc1Br`, with “inactive”.
Same read-out and setting: in the case of `CC(=O)Nc1ccc(Nc2cc(C)nc(Nc3ccc(NC(C)=O)cc3)n2)cc1` it was 1.65 µM (active); in that of `CC(C)c1ccc(/C=C2\NC(=O)NC2=O)cc1`, “inactive”.
In the case of `O=C(COC(=O)c1ncc(Cl)c(Cl)c1Cl)NNC(=O)c1ccccc1`, the Potency result is “inactive”.
In the case of `Cn1c(=O)n(C)c2cc(C(=O)Nc3ccc(Br)cc3)ccc21`, the Potency result is “inactive”.
On the same count and under the same terms, then `Cc1cccn2c(=O)c3cc(C(=O)NCCN4CCOCC4)c(=N)n(Cc4cccnc4)c3nc12`, with “inactive”; and `CCn1c(-c2ccncc2)n[nH]c1=S`, with “inactive”; and `COc1ccc(O)c(C(=O)c2cnc3onc(C(C)C)c3c2)c1`, with 2.62 µM (active).
Same read-out and setting: in the case of `CCc1cccc(C)c1NC(=O)COC(=O)CC1CCCC1` it was “inactive”.
Same read-out and setting: in the case of `Cc1ccc(CNC(=O)[C@@H](NC(=O)Cc2ccccc2)C(C)C)cc1` it was “inactive”.
With `O=C1N=C(N2CCc3ccccc3C2)S/C1=C\c1ccc(O)cc1`, the Potency was 7.38 µM (active).
Same read-out and setting: in the case of `Cc1nc(CN(C)C(=O)CC2C(=O)NCCN2Cc2ccc(F)cc2)cs1` (stereo not given) it was “inactive”.
Same read-out and setting: then `COC(=O)c1ccc(Cc2ccccc2)o1`, with “inactive”; and `COc1ccccc1Nc1nc(N)nc(CSC(=S)N2CCOCC2)n1`, with “inactive”.
Still for that read-out and setting: in the case of `Cc1cc(C)cc(OCC(=O)NCc2cc(C)nc3ccccc23)c1` it was “inactive”; in that of `CCOC(=O)c1sc(NC(=O)CSc2nc3c(c(=O)n2-c2ccccc2)SCC3)c(C(=O)OCC)c1C`, 1.65 µM (active).
With `Cc1cccc([C@@H]2[C@@H]3C(=O)N(Cc4ccccc4)C(=O)[C@@H]3[C@]3(Cc4ccc(Cl)cc4)C(=O)N(c4cccc(Cl)c4)C(=O)N23)c1`, the Potency was 4.15 µM (active).
For `O=C(OCC(=O)c1c[nH]c2ccccc12)c1cccc(O)c1`, the Potency result was “inactive”.
On the same count and under the same terms, then `CCN1CCN(CCNC(=O)c2ccc3c(c2)NC(=O)/C(=C\c2ccc(OC)c(OC)c2)S3)CC1`, with 9.28 µM (active).
With `O=C(Nc1ccc(C(=O)N2CCCCC2)cc1)c1cccc([N+](=O)[O-])c1`, the Potency result is “inactive”.
The same measure, in the same setting: then `Brc1ccccc1/C=N/Nc1nc2ccccc2o1`, with “inactive”; and `O=C(COc1nsnc1N1CCOCC1)Nc1ccccc1Cl`, with “inactive”; and `Clc1ccc2nc(-c3ccccc3)nc(C(Cl)Cl)c2c1`, with 10.4 µM (active).
The same measure, in the same setting: in the case of `CCSc1nsc(NC(=O)Nc2ccccc2OC)n1` it was “inactive”; in that of `Cc1[nH]c2ccc(C(=O)N3CCN(C)CC3)cc2c1C`, “inactive”; in that of `Cc1ccc(S(=O)(=O)N2CC(C)N(S(C)(=O)=O)C2)cc1` (stereo not given), “inactive”.
Still for that read-out and setting: in the case of `CC(C)(C)NC(=O)C(=O)NN=C1CCCCCCC1` it was “inactive”; in that of `CCN1CCN(Cc2c(O)ccc3c(=O)c(-c4ccc(OC)c(OC)c4)c(C(F)(F)F)oc23)CC1`, 7.38 µM (active); in that of `O=C(COc1ccccc1)Nc1cc2c3c(c1)CC(=O)N3CCC2`, “inactive”.
As to `O=C(Nc1ccccc1)c1ccco1`, the Potency entry is “inactive”.
For `CC(=O)Nc1ccc(SC[C@H](Cc2ccccc2)N2CC[C@@H](C)CCC2=O)cc1`, the Potency is 6.57 µM (active).
For `CC(Sc1nnc(C2CC2)n1C1CC1)C(=O)Nc1ccc(C(N)=O)cc1` (stereo not given), the Potency result was “inactive”.
The same measure, in the same setting: then `Cc1nn2c(c1-c1ccccc1)N=C(c1ccco1)CC2c1ccccc1` (stereo not given), with 14.7 µM (active); and `COc1ccccc1C(=O)N/C(=C/c1ccc2c(c1)OCO2)C(=O)Nc1cccc(C(=O)O)c1`, with “inactive”.
For the compound `CC(=O)NCCC(=O)Nc1cc(S(=O)(=O)N2CCCCC2)ccc1Oc1cccc(C)c1`, the Potency result was “inactive”.
Still for that read-out and setting: then `COc1cccc(-c2coc3cc4oc(=O)c(CC(=O)O)c(C)c4cc23)c1`, with “inactive”; and `COc1ccc(C2=NS(=O)(=O)N(C)C(C(=O)N(C)Cc3ccccc3)=C2)cc1`, with “inactive”.
The same measure, in the same setting: in the case of `CC(OC(=O)CCC(=O)c1ccccc1)C(=O)Nc1ccc(F)cc1` (stereo not given) it was “inactive”; in that of `NNC(=O)c1ccc(Cl)cc1Cl`, “inactive”.
On to `NC(=O)c1ccsc1NC(=O)COC(=O)Cc1n[nH]c(=O)c2ccccc12`, for which the Potency result is “inactive”.
The same measure, in the same setting: in the case of `Cc1cc(C(=O)NC2CC(C)(C)Cc3c2cnn3-c2ccccc2)n[nH]1` (stereo not given) it was “inactive”.
Same read-out and setting: in the case of `C=CCN1C(=NC(=O)COc2ccccc2)SC2CS(=O)(=O)CC21` (stereo not given) it was “inactive”; in that of `Cc1c(NC(=O)c2c([N+](=O)[O-])cnn2C)c(=O)n(-c2ccccc2)n1C`, “inactive”.
On to `COc1ccc(Cl)cc1-n1c(C)cc(C(=O)OCC(=O)N2CC(=O)Nc3ccccc32)c1C`, for which the Potency was 5.22 µM (active).
On the same count and under the same terms, in the case of `COc1ccccc1N1CCC(N2CCN(CC(C)(C)C)C(CCO)C2)CC1` (stereo not given) it was “inactive”.
On the same count and under the same terms, then `COc1ccccc1N1CC(C(=O)Nc2nnc(SCC(=O)NCC3CCCO3)s2)CC1=O` (stereo not given), with “inactive”; and `CC(Oc1cccc(Cl)c1)C(=O)NC1CC(C)(C)NC(C)(C)C1` (stereo not given), with “inactive”; and `COC(=O)c1ccc(CSc2nc3ccccc3c(=O)n2-c2cccc(OC)c2)o1`, with 13.1 µM (active).
On the same count and under the same terms, in the case of `CCOc1ccc(C(=O)Nc2ccc(S(=O)(=O)Nc3cc(C)on3)cc2)cc1` it was “inactive”.
Turning to `CCOC(=O)c1cnc(-n2nc(C)cc2C)nc1NNc1cc(C)nc(-c2ccccc2)n1`, the Potency was 3.29 µM (active).
Same read-out and setting: in the case of `O=C(NCCCN1CCOCC1)c1ccc([N+](=O)[O-])cc1[N+](=O)[O-]` it was “inactive”.
Same read-out and setting: then `COc1ccccc1N(CC(=O)NC1CCCC1)C(=O)C1(C)CC(=O)N=C2C=CC(C)=CN21` (stereo not given), with “inactive”.
Turning to `CN1c2ccc(C=O)c3c(C=O)ccc(c23)N(C)C1(C)C`, the Potency is 11.7 µM (active).
On the same count and under the same terms, in the case of `COCCCn1c(SCc2cccc(OC)c2)nc2cc(OC)c(OC)cc2c1=N` it was 2.62 µM (active); in that of `COc1ccc(C/C(C)=N/NC(=O)c2ccncc2)cc1`, “inactive”; in that of `CCC(c1nnnn1C1CCCC1)N1CCN(C(=O)c2ccco2)CC1` (stereo not given), 8.28 µM (active).
On the same count and under the same terms, then `COc1ccc(N2C(=O)C(Cc3ccccc3)NC2=S)cc1` (stereo not given), with “inactive”; and `CCCn1c(N)c(N(CCOC)C(=O)C2CCCC2)c(=O)[nH]c1=O`, with “inactive”; and `COc1ccc(C)cc1NC(=O)CSc1nnc(CC(=O)Nc2ccccc2F)n1C`, with “inactive”.
On the same count and under the same terms, in the case of `Cc1ccc(NC(=O)CN(C)C(=O)COC(=O)C(C)(C)Oc2ccc(Cl)cc2)cc1` it was “inactive”.
For `Cc1ccccc1NC(=O)Cc1nc(COC(=O)c2ccc(C(F)(F)F)cc2)cs1`, the Potency entry is “inactive”.
The same measure, in the same setting: then `O=C(NCc1ccccc1)C(c1ccco1)N(C(=O)c1csnn1)c1ccccc1F` (stereo not given), with “inactive”; and `Cc1ccc(C(=O)OCC(=O)NC(=O)Cc2ccccc2)c(O)c1`, with “inactive”; and `CCN(CC(=O)Nc1c(F)cccc1F)C(=O)CN1c2cccc3cccc(c23)S1(=O)=O`, with “inactive”.
Regarding `COc1ccc(S(=O)(=O)N2CCOCC2)cc1C(=O)NC1CCCCC1`, the Potency entry is “inactive”.
Same read-out and setting: then `COCCNC(=O)C(c1ccc(C)o1)N(Cc1cccs1)C(=O)c1snc(C(N)=O)c1N` (stereo not given), with “inactive”.
Turning to `COc1ccccc1N1CCN(C(=O)c2cc(-c3ccc(Cl)c(Cl)c3)on2)CC1`, the Potency entry is “inactive”.
The same measure, in the same setting: in the case of `CCC(C)n1c(-c2cc(OC)c(OC)c(OC)c2)nc2nc3ccccc3nc21` (stereo not given) it was 13.1 µM (active).
Still for that read-out and setting: then `COc1ccc(N2CCN(S(=O)(=O)c3ccc4c(c3)N(C(C)=O)CCO4)CC2)cc1`, with “inactive”.
Same read-out and setting: then `COCCn1c(Cc2cccn2C)nnc1SCC(=O)Nc1nccs1`, with “inactive”.
As for `C[C@H](NC(=O)C1CC(=O)N(c2ccc3c(c2)OCO3)C1)C(=O)NCc1ccco1` (stereo not given in full), the Potency entry was “inactive”.
On the same count and under the same terms, then `COCCNC(=O)c1ccc(-n2c(SCc3cccnc3)nc3ccccc3c2=O)cc1`, with “inactive”.
Turning to `Cc1cc(C(=O)CCC(=O)NNC(=O)c2ccccc2O)c(C)s1`, the Potency result was “inactive”.
Same read-out and setting: then `COc1cc(NC(=O)c2ccccc2)c(OC)cc1NC(=O)Cc1ccccc1`, with “inactive”.
Consider `CCCNC(=O)Nc1ccccc1C(=O)Nc1ccc(OC)cc1`, for which the Potency result was “inactive”.
With `Cc1cc(OC(=O)c2ccc(OC(C)C)cc2)c([N+](=O)[O-])c(=O)[nH]1`, the Potency result was “inactive”.
Still for that read-out and setting: then `CC(C)c1nnc(NC(=O)COC(=O)/C=C/c2ccc([N+](=O)[O-])cc2)s1`, with “inactive”; and `COc1ccc(NC(=O)c2cnc(NS(=O)(=O)c3ccccc3)nc2)cc1`, with “inactive”; and `COc1ccc(C(=O)CCC(=O)Nc2cccnc2)c(OC)c1`, with “inactive”.
The same measure, in the same setting: then `COc1c(C)cc(C(=O)C2CCCN(S(=O)(=O)c3c(C)noc3C)C2)cc1C` (stereo not given), with 9.28 µM (active); and `O=C1NCC(=O)N(Cc2ccccc2)/C1=C/c1ccccc1`, with “inactive”; and `CC(C)(C)n1nnnc1C(c1ccccc1F)N1CCN(C(=O)c2ccco2)CC1` (stereo not given), with “inactive”.
Still for that read-out and setting: in the case of `Cc1ccc(Cc2cnc(NC(=O)/C(C#N)=C/c3ccc(-c4cccc([N+](=O)[O-])c4)o3)s2)cc1` it was “inactive”.
As for `C/C(=N/NC(=O)CN1CCN(S(=O)(=O)c2ccc(Br)cc2)CC1)c1ccncc1`, the Potency entry is “inactive”.
`COc1ccc(Nc2nc(Cl)nc(NCc3ccco3)n2)cc1`: the Potency result is “inactive”.
Turning to `O=c1c(-c2ccc3c(c2)OCCO3)c(C(F)(F)F)oc2cc(O)cc(O)c12`, the Potency entry is “inactive”.
Same read-out and setting: in the case of `COc1cc2c(cc1OC)CN(C(=O)c1ccc(S(=O)(=O)N3CCCCCC3)cc1)CC2` it was 6.57 µM (active); in that of `Cc1nnc(NC(=O)c2ccc3nccnc3c2)s1`, “inactive”.
On the same count and under the same terms, then `CCOc1ccc(CN(C)C(=O)c2ccc(=O)[nH]c2)cc1`, with “inactive”.
